High-throughput results from PubChem BioAssay.
MEKK2 WT-MEK5: raises or lowers MEK5 binding to wildtype human MEKK2 PB1 domain; hit rate 1.1% among 290,000; bead flow cytometry, Alexa488-MEK5 binding to MEKK2 WT; actives lie on both sides; binding response (% of control), % at 10 µM; Q9Y2U5; in the data active means binding response below about 67% or above about 130%
VLA-4 inh: inhibition in a human VLA-4 binding assay; inhibition, % (about 7 µM as worked out from the volumes in the protocol); P13612; AID 2557; VLA-4 expressing cells, ligand binding flow cytometry; hit rate 0.2% among 330,000; in the data active means inhibition above about 50%
Target sequence (P13612 whole entry, looked up): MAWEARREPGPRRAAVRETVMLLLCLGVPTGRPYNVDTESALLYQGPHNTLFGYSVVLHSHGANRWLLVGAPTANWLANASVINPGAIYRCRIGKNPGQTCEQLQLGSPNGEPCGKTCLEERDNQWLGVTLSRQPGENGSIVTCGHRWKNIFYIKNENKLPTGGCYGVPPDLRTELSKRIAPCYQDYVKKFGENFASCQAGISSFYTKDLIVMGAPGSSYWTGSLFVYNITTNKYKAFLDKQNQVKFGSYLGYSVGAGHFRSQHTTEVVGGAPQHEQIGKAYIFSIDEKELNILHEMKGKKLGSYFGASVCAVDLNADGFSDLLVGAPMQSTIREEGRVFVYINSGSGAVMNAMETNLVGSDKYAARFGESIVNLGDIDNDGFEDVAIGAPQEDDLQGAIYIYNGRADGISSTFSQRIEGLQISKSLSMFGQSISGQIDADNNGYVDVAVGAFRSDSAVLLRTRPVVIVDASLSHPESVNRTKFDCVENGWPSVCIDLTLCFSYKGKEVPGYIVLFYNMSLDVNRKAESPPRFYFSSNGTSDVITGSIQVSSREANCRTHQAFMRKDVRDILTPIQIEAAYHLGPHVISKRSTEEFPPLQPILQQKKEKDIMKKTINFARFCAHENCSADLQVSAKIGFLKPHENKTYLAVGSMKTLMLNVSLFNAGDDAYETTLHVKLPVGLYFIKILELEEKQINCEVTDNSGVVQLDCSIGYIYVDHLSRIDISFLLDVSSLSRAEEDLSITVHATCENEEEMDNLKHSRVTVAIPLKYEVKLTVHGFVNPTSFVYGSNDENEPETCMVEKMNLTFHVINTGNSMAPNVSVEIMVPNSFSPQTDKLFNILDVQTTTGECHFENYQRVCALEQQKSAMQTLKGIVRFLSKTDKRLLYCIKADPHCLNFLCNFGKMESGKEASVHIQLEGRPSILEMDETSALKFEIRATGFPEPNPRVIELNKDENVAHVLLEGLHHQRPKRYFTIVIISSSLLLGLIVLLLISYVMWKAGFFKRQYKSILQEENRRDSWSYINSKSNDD
MEKK3 PB1 HTS: MEKK3-MEK5 PB1 interaction, increase or decrease. Q99759. bead-based flow cytometry, Alexa488-MEK5 binding to MEKK3; actives lie on both sides; 0 = blocked by unlabeled MEK5, 100 = vehicle. binding response (% of control), % at 10 µM. hit rate 1.4% among 290,000. AID 1529;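 active means binding response more than 3 SD above or below the average of its plate-row segment, actives on both sides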;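 further: Alexa488 bead fluorescence after subtracting the streptavidin-only scavenger bead signal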
MEKK2mut PB1 HTS: signal of MEK5 binding to mutant human MEKK2 PB1 domain. bead flow cytometry, Alexa488-MEK5 binding to MEKK2 mutant. percent response, % at 10 µM. hit rate 0.35% among 290,000. AID 1530; in the data active means percent response above about 24%, passing the limit was not always enough
MEKK2wt confirm: raises or lowers MEK5 binding to wildtype human MEKK2, retest; shares compounds with MEKK3 PB1 HTS; bead flow cytometry, Alexa488-MEK5 binding to MEKK2 WT; actives lie on both sides; binding response (% of control), % at 10 µM; hit rate 2.4% among 5,900; in the data active means binding response below about 16% or above about 210%; inactive means in between
MEKK2mut-MEK5: signal of MEK5 binding to mutant human MEKK2, retest. hit rate 2% among 5,900. bead flow cytometry, Alexa488-MEK5 binding to MEKK2 mutant. percent response, % at 10 µM. shares compounds with MEKK3 PB1 HTS; in the data active means percent response mostly above about 71%, no sharp cut-off; inactive means mostly below about 38%;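 further: higher means compound restores mutant binding toward wildtype level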
MEKK3-MEK5 inh: confirmation of inhibitors of MEK5 binding to human MEKK3. shares compounds with MEKK3 PB1 HTS. bead flow cytometry, Alexa488-MEK5 binding to MEKK3; stronger effect = lower value. binding response (% of control), % at 10 µM. hit rate 1.8% among 5,900. AID 1894;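 active means binding response below 72% of control, or above a set upper limit, though filed actives all read lower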;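 further: 100% = DMSO only wells and 0% = binding blocked by excess unlabeled MEK5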
An asterisk follows results filed as active; . = no result shown; [ ] = remark or other dose. This is a sample that favours compounds with a hit; in the whole collection about 2.2% have one here.

SMILES	MEKK2 WT-MEK5	VLA-4 inh	MEKK3 PB1 HTS	MEKK2mut PB1 HTS	MEKK2wt confirm	MEKK2mut-MEK5	MEKK3-MEK5 inh
Cc1ccc(N(CC(=O)N2CCN(c3ccccc3F)CC2)S(=O)(=O)c2c(C)noc2C)cc1	90.0	7.7	99.0	-2.0	.	.	.
CN1CCc2c(sc3nc(SCC(N)=O)n(-c4ccccc4)c(=O)c23)C1	105.0	-10.5	99.0	79.0*	94.0	-6.0	99.0
O=C(CCN1C(=O)/C(=C\c2cccs2)SC1=S)Nc1ccc(C(=O)O)cc1	97.0	8.5	101.0	3.0	.	.	.
O=C(Cn1cc(/C=N/NC(=O)c2cccc3ccccc23)c2ccccc21)Nc1ccc(F)cc1	38.0*[inhibitor]	-0.1	38.0*[inhibitor]	-14.0	100.0	-5.0	100.0
Cc1noc(C)c1COC(=O)CCc1nc2ccccc2s1	127.0	6.5	130.0*	8.0	100.0	1.0	98.0
Cc1cccc(NC(=O)CN2CCN(C(=O)C3CCCO3)CC2)c1C (configuration not stated)	106.0	-15.2	99.0	4.0	.	.	.
COc1ccccc1C(=O)Nc1c(C)n(C)n(-c2ccccc2)c1=O	96.0	4.2	99.0	-3.0	.	.	.
CC(=O)N1c2ccc(S(=O)(=O)N3CCC(C(=O)Nc4cccc(Cl)c4)CC3)cc2CC1C (configuration not stated)	101.0	3.8	97.0	1.0	.	.	.
CCOc1cc(C(=S)N2CCCCC2)ccc1OCC(=O)NCc1ccccc1	87.0	-5.0	75.0*[inhibitor]	-8.0	107.0	7.0	106.0
CCN(CC)CCCNC(=S)N1CCN(c2nc(-c3ccc(F)cc3)cs2)CC1	186.0*	13.6	110.0	27.0*	143.0	31.0	107.0
Cc1ccc2nc(N(CCCN(C)C)C(=O)c3ccc4c(c3)CCCC4)sc2c1	191.0*	19.6	107.0	49.0	162.0	26.0	107.0
CCOC(=O)c1c(N)sc2c1CCCC2	64.0	8.8	52.0*[inhibitor]	-9.0	101.0	0.0	100.0
COc1ccc(CCNC(=O)C2CCCN(S(=O)(=O)c3cc(C)ccc3OC)C2)cc1OC (configuration not stated)	99.0	-8.1	99.0	-7.0	.	.	.
CC(C)Nc1nc(NC(C)C)nc(Oc2ccc(/C=N/O)cc2)n1	94.0	0.0	124.0*	7.0	92.0	-8.0	94.0
COc1cccc(/C=N/NC(=O)Cn2ccnc2C)c1	106.0	27.2	142.0*	0.0	87.0	-5.0	91.0
O=C(C[n+]1cc(-c2ccccc2)n2c1CCC2)Nc1nc(-c2ccc(F)cc2)cs1	181.0*	34.0	108.0	43.0	172.0	36.0	103.0
CCOC(=O)c1c(NC(=O)C(=O)N/N=C/c2ccccc2OC)sc2c1CCCCC2	110.0	1.4	103.0	11.0	.	.	.
COC(=O)C1=C(C(=O)OC)C(c2cc(Cl)ccc2O)c2sc(=O)[nH]c2S1 (configuration not stated)	104.0	.	104.0	6.0	.	.	.
O=C(c1ccco1)N1CCN(Cc2cc(=O)c(OCc3c(F)cccc3Cl)co2)CC1	.	-5.3	.	.	.	.	.
CCN(CC)CCCCN1c2ccccc2Sc2ccccc21	136.0*	25.8	109.0	12.0	138.0	26.0	109.0
CCCCNc1cc(C)nc(NCc2ccccc2)n1	133.0	4.0	106.0	10.0	.	.	.
COc1ccccc1-n1c(SCC(N)=O)nc2sc3c(c2c1=O)CCC3	99.0	0.5	98.0	1.0	.	.	.
CO/N=C/c1ccc(Oc2ccc(C)cc2)nc1	114.0	3.0	111.0	26.0*	98.0	-3.0	100.0
Cc1ccc(NC(=O)CSc2nnc(-c3cccs3)o2)cc1S(=O)(=O)N1CCCCC1	105.0	0.6	135.0*	0.0	99.0	4.0	105.0
CCN(C(=O)COc1ccc2ccc(=O)oc2c1)C1CCCCC1	.	17.4	.	.	.	.	.
SMILES	MEKK2 WT-MEK5	VLA-4 inh	MEKK3 PB1 HTS	MEKK2mut PB1 HTS	MEKK2wt confirm	MEKK2mut-MEK5	MEKK3-MEK5 inh
NC(=O)C1CCN(C(=O)CCSCc2ccccc2)CC1	100.0	4.4	102.0	4.0	.	.	.
Cc1ccc2nc(N(CCCN(C)C)C(=O)c3ccco3)sc2c1	121.0	4.2	231.0*	33.0	109.0	12.0	107.0
Cc1cc(C)c(NC(=O)C2CCCN2CCOC(=O)c2ccccc2)c(C)c1 (configuration not stated)	106.0	-1.3	142.0*	0.0	109.0	5.0	106.0
Cc1ccc(NC(=O)c2cc3c(s2)CCCC3)cc1S(=O)(=O)Nc1ccccc1Cl	111.0	8.1	133.0*	1.0	95.0	-5.0	102.0
O=C(C[n+]1cc(-c2ccc(F)cc2)n2c1CCC2)Nc1nc(-c2ccc(F)cc2)cs1	134.0	13.6	127.0	2.0	.	.	.
CCOc1cc(N2CCOCC2)c(OCC)cc1NC(=O)CN1C(=O)NC(Cc2ccccc2)C1=O (configuration not stated)	96.0	6.0	97.0	-3.0	.	.	.
CCOC(=O)c1c(NC(=O)C(=O)N/N=C/c2ccccc2O)sc2c1CCCCC2	105.0	0.1	137.0*	0.0	100.0	0.0	103.0
Cc1csc(NC(=O)CSc2nnc(-c3ccoc3C)n2C(C)c2ccccc2)n1 (configuration not stated)	101.0	15.7	109.0	1.0	.	.	.
O=C(Nc1ccncc1)C1COc2ccccc2O1 (configuration not stated)	94.0	-6.4	87.0	-4.0	.	.	.
Cc1c(NS(=O)(=O)c2ccccc2)c(=O)n(-c2ccccc2)n1C	124.0	14.3	126.0*	7.0	92.0	-8.0	97.0
CN(C)c1ccc(C(c2ccc(N(C)C)cc2)c2ccc([N+](=O)[O-])cc2)cc1	103.0	-1.7	107.0	2.0	.	.	.
CCOC(=O)c1ccc2[nH]c3c(c2c1)CN(C)CC3	129.0	-20.4	105.0	24.0*	124.0	16.0	100.0
COc1ccc(CNC(=O)C(c2ccncc2)N(C(=O)Cc2cccs2)c2ccc(C)cc2)cc1 (configuration not stated)	86.0	3.3	81.0*[inhibitor]	-11.0	107.0	10.0	104.0
O=C(Nc1ccc(Cl)c(Cl)c1)Nc1ccc(N2CCCC2)c(S(=O)(=O)Nc2ccccc2Cl)c1	44.0*[inhibitor]	-2.9	107.0	44.0	102.0	4.0	104.0
COc1ccc(C(=O)O/N=C(\N)Cc2ccc([N+](=O)[O-])cc2)c(OC)c1	102.0	-26.4	107.0	13.0	.	.	.
COc1cc(OC)c(NC(=O)N2CCOCC2)cc1Cl	103.0	7.4	100.0	2.0	.	.	.
Cc1ccc(CNC(=O)CN2C(C)CCCC2C)cc1 (configuration not stated)	62.0*[inhibitor]	10.7	56.0*[inhibitor]	-15.0	104.0	4.0	102.0
CCc1nc2nc(C)cc(Nc3cccc(C(F)(F)F)c3)n2n1	99.0	-0.4	98.0	-5.0	.	.	.
O=C1C=C(NCc2ccc(Cl)cc2)CC(c2ccco2)C1 (configuration not stated)	116.0	34.7	127.0*	8.0	95.0	-3.0	96.0
O=C(CSc1nc2ncc(Br)cc2[nH]1)c1ccc([N+](=O)[O-])cc1	101.0	14.3	132.0*	0.0	107.0	1.0	103.0
Cc1ccc(/C=N/n2nnnc2N)cc1[N+](=O)[O-]	126.0	3.4	128.0*	10.0	103.0	0.0	103.0
